Cell viability data for 45 compounds are collected here from the supplement of paper PMC10600219.

Counter-ions that a name gives are not always drawn. Over roughly 2,800 compounds, “cell viability relative to vehicle” has its median near 1.1; the lowest 2% begin near 0.19. This excerpt belongs to a sample that is enriched for the lowest values.

In the test the test system is NCI-H2228 parental. Nature of the test: cell viability relative to vehicle (fraction of vehicle); NCI-H2228 is an ALK-positive lung cancer line and DTP means drug-tolerant persister; higher = less growth inhibition. As to conditions: 100 nM; treatment time 6 days. Summed up: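 Drug-tolerant persister NCI-H2228 cells, produced by 13 days in 1000 nM of a targeted drug, and their parental counterparts were seeded into 384-well plates and, the following day, given the 3114-agent TargetMol anti-cancer compound library at 100 nM or DMSO vehicle. After 6 days, the CellTiter-Glo 3D Cell Viability Assay was used to read ATP. Each entry reports viability compared with vehicle-treated cells.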
`CC1=C[C@]2(O)O[C@@]3(CC2=C(C)C)[C@@H](C)CC[C@@H]13` [Curcumenol]: the cell viability worked out at 1.1.

Consider `CC(=O)O[C@H]1CC(=O)OC(C)(C)[C@@H]2CC(=O)[C@]3(C)[C@H](CC[C@@]4(C)[C@@H](c5ccoc5)OC(=O)[C@H]5O[C@]543)[C@@]12C` [Nomilin], for which the cell viability amounted to 1.13.

Regarding `CC(=O)O[C@@H]1C[C@H](O)[C@@]23CO[C@@H](O)[C@]1(C)[C@@H]2C[C@@H](O)[C@]1(C)[C@@H]3C(=O)[C@H](OC(C)=O)[C@@]2(C)[C@H](c3ccoc3)C[C@H]3O[C@]321` [Toosendanin], the cell viability turned out to be 0.147.

With `CC(C)=CCC(OC(=O)C=C(C)C)C1=CC(=O)c2c(O)ccc(O)c2C1=O` (stereo not drawn) [beta, beta-dimethylacrylshikonin], the cell viability came out at 1.03.

For `CC1(C)CC[C@]2(C(=O)O)CC[C@]3(C)C(=CC[C@@H]4[C@@]5(C)CCC(=O)C(C)(C)[C@@H]5CC[C@]43C)[C@@H]2C1` [Oleanonic Acid], the cell viability was found to be 1.12.

In the case of `O=C(Nc1c[nH]nc1-c1nc2ccc(CN3CCOCC3)cc2[nH]1)NC1CC1`, the cell viability was found to be 0.106.

Turning to `O=C(NC1CCOCC1)c1ccc(-c2cc(-c3c[nH]nc3-c3ccccn3)ccn2)cc1`, the cell viability worked out at 1.01.

Regarding `COCCN1CCN(Cc2ccc(-c3n[nH]c4c3C(=O)c3c(NC(=O)NN5CCOCC5)cccc3-4)cc2)CC1`, the cell viability came out at 0.253.

On to `CCCCCCCCNc1cc(=O)[nH]c(=O)[nH]1`, for which the cell viability came to 1.01.

In the case of `CCC(=O)Oc1ccc2c(c1)CCC1C2CCC2(C)C(OC(=O)CC)CCC12` (stereo not drawn) [17-Beta-Estradiol-3,17-Dipropionate], the cell viability worked out at 1.24.

For the compound `CCCOc1ccc(CCc2nc3cc(-c4c(C)noc4C)ccc3n2CCN2CCOCC2)cc1` [PF-CBP1 hydrochloride], the cell viability turned out to be 1.06.

In the case of `O=C(Nc1ccc(OC(F)(F)Cl)cc1)c1cnc(N2CC[C@@H](O)C2)c(-c2cc[nH]n2)c1` [Asciminib], the cell viability is 1.11.

Take `NC(=O)Cc1cc[nH]n1` [1H-Pyrazole-3-acetamide]: the cell viability was 0.268.

Turning to `CONC(=O)Nc1ccc(-c2sc3c(c2CN(C)Cc2ccccc2)c(=O)n(-c2ccccc2)c(=O)n3Cc2c(F)cccc2F)cc1` [Sufugolix], the cell viability worked out at 0.979.

In the case of `CN1CCN(Cc2ccc(Nc3ncc(Cl)c(Nc4ccccc4S(=O)(=O)N(C)C)n3)cc2)CC1`, the cell viability was 0.0869.

On to `CNS(=O)(=O)c1ccccc1Nc1nc(Nc2ccc(N3CCN(C)CC3)cc2OC)ncc1Cl` [ALK inhibitor 2], for which the cell viability worked out at 0.448.

As to `COc1cc(N2CCC(N3CCN(C)CC3)CC2)ccc1Nc1ncc(Cl)c(Nc2ccccc2S(=O)(=O)C(C)C)n1`, the cell viability turned out to be 0.421.

On to `O=C(/C=C/c1ccc(O)cc1)C1=C(O)C(O)([C@@H]2O[C@H](CO)[C@@H](O)[C@H](O)[C@H]2O)C(O)=C([C@@H]2O[C@H](CO)[C@@H](O)[C@H](O)[C@H]2O)C1=O` (stereo not given in full) [Hydroxysafflor yellow A], for which the cell viability was found to be 1.07.

For the compound `CCOCc1nc2c(N)nc3ccccc3c2n1CC(C)(C)O` [Resiquimod], the cell viability amounted to 1.06.

As to `O=C(Nc1cccc(-c2ccccc2)c1)OC1CCCCC1`, the cell viability turned out to be 1.01.

Take `COc1ccc(CCc2cc(OC)c(OC)c(OC)c2)cc1O` [Erianin]: the cell viability was 0.335.

With `CCNC(=O)c1noc(-c2cc(C(C)C)c(O)cc2O)c1-c1ccc(CN2CCOCC2)cc1` [Luminespib], the cell viability came to 0.0552.

Turning to `CCNC(=O)c1noc(-c2cc(Cl)c(O)cc2O)c1-c1ccc(OC)cc1`, the cell viability is 0.237.

On to `O=C(Nc1ccc(CN2CCOCC2)cc1)c1ccc(-c2cccc(Cl)c2)o1`, for which the cell viability came out at 0.775.

With `CC1(C)CC[C@]2(C(=O)O)CC[C@]3(C)C(=CC[C@@H]4[C@@]5(C)CC[C@H](O[C@@H]6O[C@H](C(=O)O)[C@@H](O)[C@H](O[C@@H]7OC[C@@H](O)[C@H](O)[C@H]7O)[C@H]6O)C(C)(C)[C@@H]5CC[C@]43C)[C@@H]2C1` [Momordin Ic], the cell viability stood at 1.1.

Turning to `C[C@@]1(CO)C[C@@H](O)C[C@@]2(C)[C@@H]3CC[C@](C)([C@@H](O)CO)C=C3CC[C@H]12` [Kirenol], the cell viability was 1.1.

On to `Cc1c(CN2CCN(c3cccc(C(F)(F)F)c3)CC2)cc(-c2ccccc2)n1NC(=O)c1ccncc1` [Sudoterb free base], for which the cell viability is 1.05.

Regarding `Cc1ccc([N+](=O)[O-])cc1S(=O)(=O)N(C)/N=C/c1cnc2ccc(Br)cn12`, the cell viability stood at 0.165.

`Cc1ccc([N+](=O)[O-])cc1S(=O)(=O)N(C)/N=C/c1cnc2ccc(Br)cn12` [PIK-75  hydrochloride]: the cell viability was found to be 0.153.

As to `Cc1ccccc1C(C(=O)NC1CCCCC1)N(C(=O)Cn1cnc2ccccc21)c1cccc(F)c1` (stereo not given), the cell viability worked out at 1.19.

On to `C=CC(=O)Nc1cccc(Oc2nc(Nc3ccc(N4CCN(C)CC4)cc3OC)ncc2Cl)c1`, for which the cell viability stood at 1.19.

For `CCC(=O)Nc1cccc(Oc2nc(Nc3ccc(N4CCN(C)CC4)cc3OC)ncc2Cl)c1`, the cell viability was determined as 1.22.

On to `CN1CCN(c2ccc(OC(F)(F)F)c(Nc3ncc4c(n3)-c3c(c(C(N)=O)nn3CCO)CC4)c2)CC1`, for which the cell viability turned out to be 0.168.

In the case of `CCCCc1nc2ccc(NC(=O)NC3CCCCC3)cc2n1Cc1ccc(-c2ccccc2C(=O)O)cc1`, the cell viability came to 1.08.

As to `Cc1cc2cc(Oc3ccnc(Nc4cccc(CS(=O)(=O)NCCN(C)C)c4)n3)ccc2[nH]1` [Sulfatinib], the cell viability was 1.03.

Regarding `Cc1nc(=O)c2cc(CN(C)c3ccc(C(=O)N[C@@H](CCC(=O)O)C(=O)O)s3)ccc2[nH]1` [Raltitrexed], the cell viability came to 0.151.

With `CN(Cc1cnc2nc(N)nc(N)c2n1)c1ccc(C(=O)N[C@@H](CCC(=O)O)C(=O)O)cc1` [Methotrexate], the cell viability came out at 0.375.

For `Nc1nc(=O)c2c([nH]1)NCC(CNc1ccc(C(=O)N[C@@H](CCC(=O)O)C(=O)O)cc1)N2C=O` (stereo not given in full) [Calcium folinate], the cell viability was 1.08.

For the compound `COc1cc(/C=C/CO)cc(OC)c1O[C@@H]1O[C@H](CO)[C@@H](O)[C@H](O)[C@H]1O` [eleutheroside-b], the cell viability worked out at 1.13.

For `CCCCNNC(=O)c1ccc(-c2cccc(F)c2F)cc1`, the cell viability stood at 1.03.

On to `COc1cc(/C=C/C(=O)NCCn2c(C(F)(F)F)cc3ccccc32)cc(OC)c1OC`, for which the cell viability came to 1.05.

For the compound `COc1cc(CCC(=O)CC(=O)CCc2ccc(O)c(OC)c2)ccc1O` [Tetrahydro Curcumin], the cell viability was 1.03.

As for `CS(=O)(=O)Nc1cc(-c2ccc3ncnc(Nc4ccc(F)c(Cl)c4)c3c2)cnc1Cl`, the cell viability was found to be 1.08.

For `CCCS(=O)(=O)Nc1ccc(F)c(C(=O)c2c[nH]c3ncc(-c4ccc(Cl)cc4)cc23)c1F` [Vemurafenib], the cell viability was 1.2.

`COc1ncc(-c2ccc3nccc(-c4ccnnc4)c3c2)cc1NS(=O)(=O)c1ccc(F)cc1F` [Omipalisib]: the cell viability amounted to 0.148.
